# From PubChem BioAssay
# This is a sample that favours compounds with a hit; in the whole collection about 14% have one here.
# Giardia FBPA inh: qHTS Assay for Inhibitors of Fructose-1,6-bisphosphate Aldolase from Giardia Lamblia; purified Giardia FBPA; Potency, µM (highest dose often 59.6 µM), for inactives: at the top dose activity, negative = inhibition, hits mostly inhibitors; hit rate 0.71% among 290,000; A8B2U2; AID 2451, 2010; further: potency means the concentration at half of the fitted maximal effect; nearly all actives have a fitted effect of over 55% in size
# Target sequence (A8B2U2 whole entry, looked up): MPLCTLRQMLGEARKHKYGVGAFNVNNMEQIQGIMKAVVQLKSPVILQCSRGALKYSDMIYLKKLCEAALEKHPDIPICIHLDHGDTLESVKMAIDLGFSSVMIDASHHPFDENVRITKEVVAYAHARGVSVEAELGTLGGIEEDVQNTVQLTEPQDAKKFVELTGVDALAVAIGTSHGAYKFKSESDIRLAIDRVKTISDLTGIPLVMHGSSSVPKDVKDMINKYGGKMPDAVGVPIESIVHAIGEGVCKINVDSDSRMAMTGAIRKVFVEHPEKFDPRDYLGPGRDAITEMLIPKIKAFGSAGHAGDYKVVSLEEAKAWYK
#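 40 nM FBPA preincubated 10 min at RT with compound (up to 57.5 uM final), then substrate plus GAPDH/TPI/NAD/arsenate coupling and diaphorase/resazurin added. Fluorescence read after 20 min at RT, 525/598 nm.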
# HCMV inh: qHTS Assay for inhibitors of the human cytomegalovirus (HCMV); HFF cells, HCMV-luciferase reporter, 72 h; stronger effect = lower value; activity change, negative = inhibition, % at 57.5 µM; hit rate 4.5% among 410,000; in the data active means activity change below about -60%; inconclusive means no clear call, values can overlap the other calls; inactive means above about -39%
#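 Luciferase read-out from HCMV-luciferase-infected HFFs (MOI 1 PFU/cell) 72 h post infection at 37C; compounds added after 16 h cell attachment; activity normalized between buffer-only basal and Salinomycin (10uM) inhibitor controls.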
# Sm TGR inh: qHTS Assay for the Inhibitors of Schistosoma Mansoni Peroxiredoxins; purified TGR, DTNB reduction, TNB absorbance 405 nm; Potency, µM (top dose mostly 114 µM), for the others: at the top dose activity change, negative = inhibition, usual class: inhibitors; hit rate 3% among 360,000; further: potency means the concentration at half of the fitted maximal effect; nearly all actives have a fitted effect of over 60% in size
#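 TGR 20 nM + NADPH 100 uM (dispensed conc.), cpd preinc 15 min RT; start with NADPH (500 uM addition) then DTNB (15 mM addition). Kinetic TNB absorbance, 405 nm filter. Four-parameter Hill fit across titration.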
# Pf growth 96h: Primary qHTS for delayed death inhibitors of the malarial parasite plastid, 96 hour incubation; P. falciparum luciferase reporter growth, 96 h; Potency, µM (top dose mostly 28.7 µM), without a hit: top-dose activity change, negative = inhibition, most hits filed as inhibitors; hit rate 6.9% among 320,000; further: potency means the concentration at half of the fitted maximal effect
#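 P. falciparum expressing integrated firefly luciferase grown in erythrocytes (2% hematocrit, 0.05% parasitemia final) with compounds for 96 hours at 37 C, 5% CO2. Growth inhibition read as loss of luminescence after adding luciferase detection reagent.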
# Pf growth 48h: Primary qHTS for delayed death inhibitors of the malarial parasite plastid, 48 hour incubation | P. falciparum luciferase growth in erythrocytes, 48 h | Potency, µM (series often up to 28.7 µM), for the others: at the top dose activity change, negative = inhibition, usual class: inhibitors | hit rate 5.9% among 310,000; further: potency means the concentration at half of the fitted maximal effect
#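 Parasite viability was followed by luminescence of a genomically integrated firefly luciferase. Cultures held 0.1% parasitemia at 2% hematocrit (final), incubated under 5% CO2 at 37 C.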
# Starred values were filed as active, the others as inactive; u = inconclusive; x = not tested or not shown; + = active, no number; [ ] = another dose, or the depositor's remark. Unless noted, the call rests on the fitted dose curve; in most records, active means well fitted curve in the direction sought with a large enough effect; inconclusive means small, poorly fitted or top-dose-only effect, or another doubt; inactive means no such curve, though single readings can be large; an effect the other way counts as inactive or inconclusive. On the % scale 0 is the no-effect control and ±100 the full control effect.
SMILES,Giardia FBPA inh,HCMV inh,Sm TGR inh,Pf growth 96h,Pf growth 48h
Cc1cc(C)n(-c2ccc(C(=O)Nc3ccc(S(=O)(=O)NCc4ccco4)cc3)cc2)n1,-2.9%,-96.5*,-32.7%,29.5%,13.1µM*
CCC1S/C(=N/N=C/c2ccco2)N(Cc2ccccc2C)C1=O (centres undefined),0.5%,-19.8,39.8µM*,u,u
COC(=O)c1scc(-c2ccc(C)cc2)c1S(=O)(=O)Nc1cc(C)ccc1OC,x,28.4,7.7%,x,x
COC(=O)/C=C/c1ccccc1S(=O)(=O)N(Cc1ccccc1)Cc1ccco1,-7.3%,-8.8,17.8µM*,u,u
CN1c2ccccc2C(C)(C)C12CC(c1ccc(S(=O)(=O)N3CCCCC3)cc1)=NO2 (centres undefined),-2.9%,-70.3*,1.3%,-20.1%,-11.2%
CCOc1ccccc1OCCOc1ccccc1OC(C)C,-4.0%,3.3,0.6%,27.4%,x
COc1ccc(N2C3=C(C(=O)CC(C)(C)C3)C(c3ccccc3OC)C3=C2CC(C)(C)CC3=O)cc1,-16.6%,-65.4*,-21.0%,u,u
Cc1sc2nc(SCC(=O)NCCO)n(C)c(=O)c2c1C,-0.1%,-19.6,-0.8%,9.28µM*,6.6%
CCOc1ccc(CCNC(=O)c2ccccc2OCc2c(C)noc2C)cc1OCC,x,0.6,-12.4%,u,u
Cc1cccc(C2c3[nH]c4ccccc4c3CCN2C(=O)c2cn(C)c3ccccc3c2=O)n1 (centres undefined),-8.3%,40.8,-5.5%[57.1 µM],u,u
O=C(CCSCCC(=O)NCc1ccco1)NCc1ccco1,11.1%,-10.0,u,x,5.2%
CC(C)C[C@H](NC(=O)N1CCn2c1nc1ccccc12)C(=O)NCC1CCCO1 (some centres undefined),x,-25.4,1.1%,4.8%,10.9%
COc1cccc(/C=C2\SC(=O)N(CC(=O)NC3C=CS(=O)(=O)C3)C2=O)c1 (centres undefined),x,-69.1*,-20.1%,11.7µM*,u
CCc1ccc(/C=C2/C(=O)NC(=O)N2C(C)=O)cc1,-3.7%,40.6,-21.6%,60.8%,95.3%
O=C(Cc1cc(=O)[nH][nH]1)N/N=C/c1cccc2ccccc12,-12.4%,-89.6*,-0.3%,23.2%,-14.8%
CCOc1ccc(-c2noc(CCC(=O)O)n2)cc1,8.3%,u,4.8%,11.7µM*,x
COc1ccc(C(=O)C(C)[n+]2ccc(C)c3ccccc32)cc1[N+](=O)[O-] (centres undefined),-8.1%,-86.4*,u,u,u
CCOC(=O)c1cccc(NC(=O)CSc2nnc(-c3ccncc3)n2CCCOC)c1,-3.8%,-35.6,3.5%,u,-21.2%
COc1cccc(N2CCN(C(=O)/C=C/c3ccco3)CC2)c1,-24.8%,55.6,22.4µM*,u,u
CCN(CC(=O)NCc1cccs1)C(=O)CCC(=O)c1ccc(C)cc1,x,-1.1,-7.5%,13.0%,u
Cc1ccc2ncc(S(=O)(=O)c3ccccc3)c(N3CCCCC3C)c2c1 (centres undefined),2.8%,u,-14.9%,2.7%,u
Cc1ccc2ccc3ccc(C)nc3c2n1,u,-94.1*,-5.8%,17.9%,0.233µM*
CC(=O)Oc1ccc(Cl)cc1/C=C/c1cc(OC(C)=O)c2ccccc2n1,-7.4%,51.8,-20.5%,u,1.65µM*
Cc1ccc(NC(=O)c2cc(-c3cc(C)c(C)cc3O)n[nH]2)cc1C,5.2%,-39.8,3.3%,2.62µM*,2.08µM*
CCCCN(C)S(=O)(=O)c1cc(Br)cc2c1N(C(=O)C1CC1)CC2,-1.5%,x,12.6%,u,4.65µM*
CC(C)C(=O)N1CCN(c2ccccc2NC(=O)c2ccc(Br)o2)CC1,x,12.7,x,x,x
COc1ccc(C(=O)N[C@H](C(=O)NCCCn2nc(C)cc2C)C(C)C)cc1,x,-1.2,x,x,x
C#C[C@]1(OC(C)=O)CCC2C3CCC4=CC(=O)CC[C@@H]4C3CC[C@@]21C (some centres undefined),-4.1%,23.6,-3.6%,-2.5%,23.0%
Cc1cnc(C(=O)OCC(=O)c2ccc[nH]2)cn1,x,-21.7,-7.3%,25.1%,u
C=CCOc1nc2sc(C)c(C)c2c(=O)n1-c1ccccc1,10.7%,-33.4,6.4%,8.28µM*,-1.6%
